According to the supplement of paper PMC7411054:
Where a name gives a salt, the structure may show the parent alone.

What was measured:
Settings in all cases: treatment time: 24 h
HepG2-ACTB-RAB5A = test: lowest phenotypically active concentration; higher = less potent
How it was run: (§1)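 Two criteria together defined phenotypic activity: deviation and reproducibility. Deviation meant ≥3 of 4 wells beyond the 95th percentile of Euclidean distances in solvent control wells, and reproducibility meant a median replicate Pearson correlation above the 95th percentile of non-replicates. Wells had been treated for 24 h at 0.3, 1, 3 or 9 µM in fifteen gene-edited A549, HepG2 and WPMY1 reporter lines before live imaging.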

HepG2-CANX-COX4 = test: as above
How it was run: as §1

HepG2-GM130-SQSTM1 = test: as above
How it was run: as §1

HepG2-TUBA1B-RELA = test: as above
How it was run: as §1

WPMY1-ACTB-RAB5A [1] = test: as above
How it was run: as §1

WPMY1-CANX-COX4 = test: as above
How it was run: as §1

WPMY1-GM130-SQSTM1 = test: as above
How it was run: as §1

WPMY1-TP53BP1-CLTA = test: as above
How it was run: as §1

WPMY1-TUBA1B-RELA = test: as above
How it was run: as §1

WPMY1-ACTB-RAB5A [2] = test: phenotypically active (imaging signature differs from DMSO and reproducible) at any of 0.3-9 uM (binary (1 = active, 0 = inactive)); higher = active
How it was run: as §1

Structure (SMILES) | lowest phenotypically active concentration (HepG2-ACTB-RAB5A) [µM] | lowest phenotypically active concentration (HepG2-CANX-COX4) [µM] | lowest phenotypically active concentration (HepG2-GM130-SQSTM1) [µM] | lowest phenotypically active concentration (HepG2-TUBA1B-RELA) [µM] | lowest phenotypically active concentration (WPMY1-ACTB-RAB5A [1]) [µM] | lowest phenotypically active concentration (WPMY1-CANX-COX4) [µM] | lowest phenotypically active concentration (WPMY1-GM130-SQSTM1) [µM] | lowest phenotypically active concentration (WPMY1-TP53BP1-CLTA) [µM] | lowest phenotypically active concentration (WPMY1-TUBA1B-RELA) [µM] | phenotypically active (WPMY1-ACTB-RAB5A [2])
COc1cc(C(=O)NC2CCN(C)CC2)c(F)cc1Nc1ncc2c(n1)N(C1CCCC1)CC(F)(F)C(=O)N2C [TAK 960 hydrochloride] | ≤ 0.3 | ≤ 0.3 | ≤ 0.3 | ≤ 0.3 | ≤ 0.3 | 1 | ≤ 0.3 | ≤ 0.3 | ≤ 0.3 | 1 (active)
CO[C@H]1C[C@@H]2CC[C@@H](C)[C@@](O)(O2)C(=O)C(=O)N2CCCC[C@H]2C(=O)O[C@H]([C@H](C)C[C@@H]2CC[C@@H](OC(=O)C(C)(CO)CO)[C@H](OC)C2)CC(=O)[C@H](C)C=C(C)[C@@H](O)[C@@H](OC)C(=O)[C@H](C)C[C@H](C)C=CC=CC=C1C [Temsirolimus] | ≤ 0.3 | 1 | ≤ 0.3 | 1 | ≤ 0.3 | ≤ 0.3 | ≤ 0.3 | ≤ 0.3 | 3 | 1 (active)
COc1cc(C)c(Sc2cnc(NC(=O)c3ccc(CNC(C)C(C)(C)C)cc3)s2)cc1C(=O)N1CCN(C(C)=O)CC1 (stereo not drawn) | 3 | 3 | 3 | 3 | 3 | 3 | 3 | 3 | 3 | 1 (active)
Cc1c(NC(=O)OC[C@@H]2COCCN2)cn2ncnc(Nc3ccc4c(cnn4Cc4cccc(F)c4)c3)c12 | 3 | 9 | 1 | 1 | 3 | 3 | 9 | 9 | 3 | 1 (active)
CC(C)n1c(/C=C/[C@@H](O)C[C@@H](O)CC(=O)O)c(-c2ccc(F)cc2)c2ccccc21.CC(C)n1c(/C=C/[C@H](O)C[C@H](O)CC(=O)O)c(-c2ccc(F)cc2)c2ccccc21 [Fluvastatin sodium] | 1 | 1 | 1 | 1 | ≤ 0.3 | 1 | ≤ 0.3 | 1 | 1 | 1 (active)
Nc1ncnc2c1nc(Cl)n2C1O[C@H](CO)[C@@H](O)[C@H]1O (stereo partly drawn) [8-Chloroadenosine] | 1 | 3 | 1 | 3 | 9 | 3 | 3 | 3 | 3 | 1 (active)
CN1CCC(=C2c3ccccc3CC(=O)c3sccc32)CC1 [ketotifen] | 9 | 9 | 9 | 3 | 9 | 9 | 9 | 9 | 9 | 1 (active)
CO[C@H]1C=CC=C(C)C(=O)NC2=CC(=O)C(NCCN(C)C)=C(C[C@@H](C)C[C@H](OC)[C@H](O)[C@@H](C)C=C(C)[C@@H]1OC(N)=O)C2=O [17-DMAG hydrochloride] | ≤ 0.3 | ≤ 0.3 | ≤ 0.3 | ≤ 0.3 | ≤ 0.3 | ≤ 0.3 | ≤ 0.3 | ≤ 0.3 | ≤ 0.3 | 1 (active)
Oc1cccc(-c2nc(N3CCOCC3)c3oc4ncccc4c3n2)c1 [PI 103 hydrochloride] | ≤ 0.3 | ≤ 0.3 | ≤ 0.3 | ≤ 0.3 | ≤ 0.3 | ≤ 0.3 | ≤ 0.3 | ≤ 0.3 | ≤ 0.3 | 1 (active)
Cc1n[nH]c2ccc(-c3cncc(OC[C@@H](N)Cc4ccccc4)c3)cc12 | ≤ 0.3 | ≤ 0.3 | ≤ 0.3 | ≤ 0.3 | ≤ 0.3 | ≤ 0.3 | ≤ 0.3 | ≤ 0.3 | ≤ 0.3 | 1 (active)
O=C(Nc1cccnc1)N1CCC(Cc2cccc(Oc3ccc(C(F)(F)F)cn3)c2)CC1 | 9 |  |  | 9 |  |  | 9 |  |  | 0 (inactive)
CN(C)CCCN1c2ccccc2Sc2ccc(Cl)cc21 [chlorpromazine] |  | 9 | 9 | 9 | 9 | 9 |  | 9 | 9 | 1 (active)
C/C=C1\NC(=O)[C@H]2CSSCCC=C[C@H](CC(=O)N[C@H](C(C)C)C(=O)N2)OC(=O)[C@H](C(C)C)NC1=O | ≤ 0.3 | ≤ 0.3 | ≤ 0.3 | ≤ 0.3 | ≤ 0.3 | ≤ 0.3 | ≤ 0.3 | ≤ 0.3 | ≤ 0.3 | 1 (active)
Nc1ncnc(Nc2ccc(OCc3ccccc3)c(Cl)c2)c1/C=N/OCCN1CCOCC1 | 9 |  | 9 | 9 |  |  |  |  |  | 0 (inactive)
C=CC(=O)Nc1cccc(Nc2nc(Nc3ccc(Oc4ccnc(C(=O)NC)c4)cc3)ncc2F)c1 | 9 |  | 9 | 9 | 3 | 9 | 9 |  |  | 1 (active)
COc1cc2c(N3CCN(C(=O)Nc4ccc(OC(C)C)cc4)CC3)ncnc2cc1OCCCN1CCCCC1 [tandutinib] | 9 | 9 | 9 | 3 | 9 | 9 | 9 |  | 9 | 1 (active)
N#CC[C@@H](C1CCCC1)n1cc(-c2ncnc3[nH]ccc23)cn1 [ruxolitinib-(S)] |  | 9 | 9 | 9 | 9 | 9 |  |  | 3 | 1 (active)
CN1CCCC(n2nc(Cc3ccc(Cl)cc3)c3ccccc3c2=O)CC1 (stereo not drawn) [azelastine] | 9 |  | 9 | 9 | 9 | 9 | 9 | 9 | 9 | 1 (active)
N=C(N)c1ccc(OCCCCCOc2ccc(C(=N)N)cc2)cc1 [pentamidine] | 9 | 9 |  | 9 |  |  | 9 |  |  | 0 (inactive)
Cc1cc2c(F)c(Oc3ncnn4cc(OC[C@@H](C)O)c(C)c34)ccc2[nH]1 [brivanib] | 9 | 9 | 9 | 9 | 3 | 9 |  | 3 | 9 | 1 (active)
CC(C)CNc1nc(-c2cccc3ncccc23)cn2c(-c3ccc(C(=O)NC4CC4)cc3)cnc12 | 1 | 1 | 1 | 1 | 1 |  | 1 | 1 |  | 1 (active)
COc1cc(N2CCC(N3CCN(C)CC3)CC2)ccc1Nc1ncnc(Nc2ccccc2S(=O)(=O)C(C)C)n1 | 9 | 3 | 9 | 9 | 9 | 3 | 9 | 9 | 9 | 1 (active)
Cn1cnc2c(F)c(Nc3ccc(Br)cc3Cl)c(C(=O)NOCCO)cc21 [selumetinib] | ≤ 0.3 | ≤ 0.3 | ≤ 0.3 | 1 | 9 |  | 3 | 3 |  | 1 (active)
